Test results from PubChem BioAssay (NCI).
About 79,000 compounds went through this panel and 15% of them were active in at least one assay; those are over-represented in the sample as a whole. The source made the active and inactive calls. Cut-off read from the data, not from the text of the source: active = growth inhibition above about 70%; inactive = the rest.

Experiments:
[1] = NCI Yeast Anticancer Drug Screen. Data for the rad50 strain (AID 155);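 note: 0% = growth of vehicle-only cultures of the same strain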; conditions: S. cerevisiae rad50 strain growth inhibition, active compounds read high
Summary of the method: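 Readout: growth inhibition relative to vehicle-treated cultures. Compound exposure was carried out in a genetically defined yeast strain deficient in DNA damage repair.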

[2] = NCI Yeast Anticancer Drug Screen. Data for the mec2-1 strain (AID 157); conditions: S. cerevisiae mec2-1 strain, active compounds read high
Summary of the method: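 Using mec2-1 yeast: add compound, measure growth, express inhibition versus vehicle-treated cultures.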

[3] = NCI Yeast Anticancer Drug Screen. Data for the sgs1 mgt1 strain (AID 161);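 note: 0% = growth of cultures given vehicle only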; conditions: S. cerevisiae sgs1 mgt1 strain, active compounds read high
Summary of the method: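 Percent growth inhibition was derived by comparing compound-exposed mutant yeast with vehicle-exposed cultures. The strain carries alterations in DNA damage repair.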

[4] = NCI Yeast Anticancer Drug Screen. Data for the cln2 rad14 strain (AID 165);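 note: 0% = growth equal to vehicle treated cultures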; conditions: S. cerevisiae cln2 rad14 strain, active compounds read high
Summary of the method: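 Yeast strain cln2 rad14, bearing defects in cell cycle control and DNA repair, serves as the test system; values reflect growth inhibition compared with vehicle.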

[5] = NCI Yeast Anticancer Drug Screen. Data for the bub3 strain (AID 167); conditions: S. cerevisiae bub3 mutant strain, active compounds read high
Summary of the method: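 Readout: yeast growth inhibition, expressed relative to vehicle-only wells. The test organism is a mutant strain from a panel with lesions in DNA repair or checkpoint genes.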

[6] = NCI Yeast Anticancer Drug Screen. Data for the mlh1 rad18 strain (AID 175); conditions: S. cerevisiae mlh1 rad18 strain growth inhibition, active compounds read high
Summary of the method: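 Steps: expose repair-defective yeast to compound; measure growth; express inhibition against vehicle-treated controls.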

[7] = at 5.0 µM (retest, dose inferred, filed as 0.5)
[8] = at 50.0 µM (retest, dose inferred, filed as 5.0)

Measured: growth inhibition

COc1ccc(Cc2cncc3c(O)c(OC)ccc23)cc1O
inactive: [1]; [7] -1% | [1]; [8] 44% | [2]; [7] 0% | [2]; [8] 50% | [2]; at 50.0 µM 69.2% | [3]; [7] -13% | [3]; [8] 50% | [3]; at 50.0 µM 39.2% | [4]; [7] 2% | [4]; [8] 14% | [4]; at 50.0 µM 59.9% | [5]; [7] -1% | [5]; [8] 21% | [6]; [7] 6% | [6]; [8] 49%
active: [1]; at 50.0 µM 80.2% | [5]; at 50.0 µM 86.4% | [6]; at 50.0 µM 89.5%

Nc1ccc(C(=O)Nc2ccc(C(=O)Nc3ccc(/C=C/c4ccc(NC(=O)c5ccc(N)cc5)cc4S(=O)(=O)O)c(S(=O)(=O)O)c3)cc2)cc1
inactive: [1]; [7] -2% | [1]; at 50.0 µM 68.5% | [2]; [7] -21% | [3]; [7] 3% | [3]; at 50.0 µM 69.3% | [4]; [7] 16% | [4]; [8] 39% | [4]; at 50.0 µM 18.3% | [5]; [7] -15% | [6]; [7] -15% | [6]; [8] 61%
active: [1]; [8] 87% | [2]; [8] 76% | [2]; at 50.0 µM 72.8% | [3]; [8] 78% | [5]; [8] 82% | [5]; at 50.0 µM 70.4% | [6]; at 50.0 µM 74.2%

CC(C)C[NH-].CC(C)C[NH-].[Cl][Pt+2]([Cl])([Cl])[Cl]
inactive: [2]; [7] 46% | [4]; [7] 53% | [6]; [7] 66%
active: [1]; [7] 72% | [1]; [8] 98% | [1]; at 50.0 µM 85.2% | [2]; [8] 99% | [2]; at 50.0 µM 91.5% | [3]; [7] 70% | [3]; [8] 99% | [3]; at 50.0 µM 89.2% | [4]; [8] 99% | [4]; at 50.0 µM 83.5% | [5]; [7] 70% | [5]; [8] 99% | [5]; at 50.0 µM 89.5% | [6]; [8] 98% | [6]; at 50.0 µM 87.8%

N#Cc1c(-c2ccc(Cl)cc2)c2c(n(C3OC(CO)C(O)C(O)C3O)c1=S)CCCC2 (stereo not given)
inactive: [1]; [7] -3% | [1]; at 50.0 µM 9.95% | [2]; [7] -2% | [2]; at 50.0 µM 10.5% | [3]; [7] -1% | [3]; at 50.0 µM -8.85% | [4]; [7] 3% | [4]; at 50.0 µM 31.2% | [5]; [7] 3% | [5]; at 50.0 µM 1% | [6]; [7] -2% | [6]; at 50.0 µM 14.9%
active: [1]; [8] 88% | [2]; [8] 77% | [3]; [8] 96% | [4]; [8] 86% | [5]; [8] 96% | [6]; [8] 96%

O=C(Nc1ccc(Cl)cc1)Nc1nnc2nc(C(C(=O)c3ccc(F)cc3)c3nc4nnc(NC(=O)Nc5ccc(Cl)cc5)n4[nH]c3=O)c(=O)[nH]n12
inactive: [1]; [7] -11% | [1]; [8] 32% | [2]; [7] -19% | [2]; [8] 56% | [3]; [7] 4% | [3]; [8] 33% | [4]; [7] -38% | [4]; [8] 36% | [5]; [7] -26% | [5]; [8] 48% | [6]; [7] -10% | [6]; [8] 64%
active: [1]; at 50.0 µM 99.5% | [2]; at 50.0 µM 99.5% | [3]; at 50.0 µM 99.5% | [4]; at 50.0 µM 99.2% | [5]; at 50.0 µM 99% | [6]; at 50.0 µM 99.5%

Cc1cc(O)c(C=NC(=S)C(N)=S)c(=O)o1
inactive: [1]; [7] 29% | [1]; [8] 43% | [1]; at 50.0 µM -27.7% | [2]; [7] 13% | [2]; [8] 42% | [2]; at 50.0 µM -19.6% | [3]; [7] 22% | [3]; [8] 46% | [3]; at 50.0 µM 8.7% | [4]; [7] 14% | [4]; [8] 22% | [4]; at 50.0 µM -4.4% | [5]; [7] 21% | [5]; [8] 49% | [5]; at 50.0 µM -26.5% | [6]; [7] 17% | [6]; [8] 42% | [6]; at 50.0 µM -38%

CCN(CC)c1ccc(NC(C(=O)c2ccccc2)c2ccc3c(c2)OCO3)cc1 (stereo not given)
inactive: [1]; [7] -23% | [1]; [8] -26% | [1]; at 50.0 µM 27.2% | [2]; [7] -3% | [2]; [8] 5% | [2]; at 50.0 µM 32.7% | [3]; [7] -23% | [3]; [8] 14% | [3]; at 50.0 µM 46.1% | [4]; [7] -1% | [4]; [8] -10% | [4]; at 50.0 µM -8.35% | [5]; [7] 3% | [5]; [8] 14% | [5]; at 50.0 µM 25.9% | [6]; [7] -4% | [6]; [8] 12% | [6]; at 50.0 µM 42.5%

O=C(c1ccc(Br)cc1)C1N=NCC1c1ccccc1 (stereo not given)
active: [5]; at 50.0 µM 86.3% | [6]; at 50.0 µM 80.2%
inactive: [1]; [7] 1% | [1]; [8] 36% | [1]; at 50.0 µM -4.75% | [2]; [7] 9% | [2]; [8] 52% | [2]; at 50.0 µM 64.7% | [3]; [7] 4% | [3]; [8] -14% | [3]; at 50.0 µM 64.7% | [4]; [7] 6% | [4]; [8] 65% | [4]; at 50.0 µM 12.8% | [5]; [7] 0% | [5]; [8] 59% | [6]; [7] -4% | [6]; [8] 64%

O=P1(Cc2ccccc2)c2ccccc2-c2ccccc21
inactive: [1]; [7] -21% | [2]; [7] -17% | [3]; [7] -24% | [4]; [7] -18% | [5]; [7] -33% | [6]; [7] 4%
active: [1]; [8] 99% | [1]; at 50.0 µM 85.6% | [2]; [8] 99% | [2]; at 50.0 µM 91.1% | [3]; [8] 97% | [3]; at 50.0 µM 88.9% | [4]; [8] 96% | [4]; at 50.0 µM 89.4% | [5]; [8] 99% | [5]; at 50.0 µM 88.7% | [6]; [8] 99% | [6]; at 50.0 µM 84.3%

COc1ccc2nc3cc(Cl)ccc3c(NCCCN(Cc3cc(OC)c(OC)c(OC)c3)Cc3cc(OC)c(OC)c(OC)c3)c2c1
active: [1]; [8] 72% | [5]; [8] 83% | [6]; [8] 80% | [6]; at 50.0 µM 73.5%
inactive: [1]; [7] 45% | [1]; at 50.0 µM 62.4% | [2]; [7] 29% | [2]; [8] 58% | [2]; at 50.0 µM 34.6% | [3]; [7] 38% | [3]; [8] 62% | [3]; at 50.0 µM 45.6% | [4]; [7] 32% | [4]; [8] 43% | [4]; at 50.0 µM 33.4% | [5]; [7] 37% | [5]; at 50.0 µM 56.6% | [6]; [7] 48%
